Laboratory results taken from PubChem BioAssay AID1014 (NMMLSC, 2008).
The source made the active and inactive calls. Rule as the data show it: active = inhibition of mean fluorescence above about 33%; inactive = the rest.

Test: quorum sensing inhibitors in bacterial reporter, SAR follow-up, flow cytometry, SAR analogs (AID 1014);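 also: Staphylococcus aureus RN6390 with RNAIII-GFP reporter stimulated by AIP; bacteria incubated with compound for 3 hours at 37 °C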
Conditions: at 20 µM, stronger effect = higher value; inhibition of percent positive cells: flow cytometry fluorescence, measured here: percent reporter-positive cells

SMILES | inhibition of mean fluorescence | inhibition of percent positive cells
Cc1ccc(S(=O)(=O)c2nnn3c2nc(Nc2ccc(Oc4ccccc4)cc2)c2ccccc23)cc1 | -5% (inactive) | 0%
O=C(Nc1ccc2c(c1)OCO2)C(c1ccccc1)N1CCC2(CC1)OCCO2 (stereo not drawn) | -2.7% (inactive) | -0.2%
COc1cccc(Nc2c(F)c(F)c(F)c(F)c2C(=O)O)c1 | -12.9% (inactive) | -0.2%
O=C(NCCN1CCN(c2ccccc2)CC1)c1cccc(Cl)c1 | -5.6% (inactive) | 0%
O=C(NCC(c1cccnc1)N1CCN(c2ccccc2)CC1)c1ccccc1F (stereo not drawn) | -31.8% (inactive) | -1.7%
CCOC(=O)c1oc2cccc(O)c2c1C | 0.4% (inactive) | -0.8%
CC(=O)c1cc2cc(O)ccc2o1 | -1% (inactive) | 0.8%
COc1c(F)c(F)c(C(=O)O)c(Nc2ccc(C)cc2)c1F | 9.1% (inactive) | -1.6%
CCOC(=O)c1c(-c2ccc(OC)cc2)oc2ccc(O)cc12 | -20.8% (inactive) | 0.1%
CC(=O)c1c(C)oc2ccc(O)cc12 | -5.9% (inactive) | -1.1%
CCOC(=O)c1c(C)oc2cc(Br)c(O)c(Br)c12 | 55.9% (active) | 0.7%
CCc1ccc(S(=O)(=O)c2nnn3c2nc(Nc2ccc(OC)cc2)c2sccc23)cc1 | 5.8% (inactive) | -0.5%
O=C(Nc1ccc2c(c1)OCO2)C(c1ccccc1)N1CCN(C(=O)c2ccco2)CC1 (stereo not drawn) | -23.7% (inactive) | 1%
COc1ccc(N2CCN(C(CNC(=O)c3ccccc3F)c3cccnc3)CC2)cc1 (stereo not drawn) | -65.6% (inactive) | -1.1%
